Residue numbers refer to the chain shown, from its start. Whole data set: some 16,000 sequences, median “ka relative to ugcaugu” near 0.096, cut for the highest 2% near 0.35. For the sample, the highest values were picked, then their nearest neighbours and some sequences at random.
B1: UCCCGUA (DNA:RNA)
RNA: GGGAGACCGGAAUUCAGAUUGUCCUCCCGUAUUAAAUCCCGUCGUAGCCACCA
DNA 1: CAATCTGAATTCCGGTCTCCC
DNA 2: TGGTGGCTACGACGGGATT
B2: UGAAUGU (DNA:RNA)
RNA: B1 RNA with C26G, C27A, C28A, G29U, U30G, A31U
DNA 1: CAATCTGAATTCCGGTCTCCC
DNA 2: TGGTGGCTACGACGGGATT
B3: CUGAAUC (DNA:RNA)
RNA: B1 RNA with U25C, C26U, C27G, C28A, G29A, A31C
DNA 1: CAATCTGAATTCCGGTCTCCC
DNA 2: TGGTGGCTACGACGGGATT
B4: CCCUGAA (DNA:RNA)
RNA: B1 RNA with U25C, C28U, U30A
DNA 1: CAATCTGAATTCCGGTCTCCC
DNA 2: TGGTGGCTACGACGGGATT
B5: CUGAAUG (DNA:RNA)
RNA: B1 RNA with U25C, C26U, C27G, C28A, G29A, A31G
DNA 1: CAATCTGAATTCCGGTCTCCC
DNA 2: TGGTGGCTACGACGGGATT
B6: UGAAAUG (DNA:RNA)
RNA: B1 RNA with C26G, C27A, C28A, G29A, A31G
DNA 1: CAATCTGAATTCCGGTCTCCC
DNA 2: TGGTGGCTACGACGGGATT
B7: UGAUUGU (DNA:RNA)
RNA: B1 RNA with C26G, C27A, C28U, G29U, U30G, A31U
DNA 1: CAATCTGAATTCCGGTCTCCC
DNA 2: TGGTGGCTACGACGGGATT
B8: CGGUUCC (DNA:RNA)
RNA: GGGAGACCGGAAUUCAGAUUGUCCCGGUUCCUUAAAUCCCGUCGUAGCCACCA
DNA 1: CAATCTGAATTCCGGTCTCCC
DNA 2: TGGTGGCTACGACGGGATT
B9: UUUCGAG (DNA:RNA)
RNA: B1 RNA with C26U, C27U, U30A, A31G
DNA 1: CAATCTGAATTCCGGTCTCCC
DNA 2: TGGTGGCTACGACGGGATT
B10: AUUAUUA (DNA:RNA)
RNA: B1 RNA with U25A, C26U, C27U, C28A, G29U
DNA 1: CAATCTGAATTCCGGTCTCCC
DNA 2: TGGTGGCTACGACGGGATT
B11: UUUUUAA (DNA:RNA)
RNA: B8 RNA with C25U, G26U, G27U, C30A, C31A
DNA 1: CAATCTGAATTCCGGTCTCCC
DNA 2: TGGTGGCTACGACGGGATT
B12: ACUUAAG (DNA:RNA)
RNA: B8 RNA with C25A, G26C, G27U, U29A, C30A, C31G
DNA 1: CAATCTGAATTCCGGTCTCCC
DNA 2: TGGTGGCTACGACGGGATT
B13: CCAGAGG (DNA:RNA)
RNA: B8 RNA with G26C, G27A, U28G, U29A, C30G, C31G
DNA 1: CAATCTGAATTCCGGTCTCCC
DNA 2: TGGTGGCTACGACGGGATT
B14: UCGAGAA (DNA:RNA)
RNA: B1 RNA with C27G, C28A, U30A
DNA 1: CAATCTGAATTCCGGTCTCCC
DNA 2: TGGTGGCTACGACGGGATT
B15: UUUCGCU (DNA:RNA)
RNA: B1 RNA with C26U, C27U, U30C, A31U
DNA 1: CAATCTGAATTCCGGTCTCCC
DNA 2: TGGTGGCTACGACGGGATT
B16: CCGAACG (DNA:RNA)
RNA: B8 RNA with G26C, U28A, U29A, C31G
DNA 1: CAATCTGAATTCCGGTCTCCC
DNA 2: TGGTGGCTACGACGGGATT
B17: UUGAACC (DNA:RNA)
RNA: B8 RNA with C25U, G26U, U28A, U29A
DNA 1: CAATCTGAATTCCGGTCTCCC
DNA 2: TGGTGGCTACGACGGGATT
B18: CGAACGU (DNA:RNA)
RNA: B8 RNA with G27A, U28A, U29C, C30G, C31U
DNA 1: CAATCTGAATTCCGGTCTCCC
DNA 2: TGGTGGCTACGACGGGATT
B19: UGGAACG (DNA:RNA)
RNA: B8 RNA with C25U, U28A, U29A, C31G
DNA 1: CAATCTGAATTCCGGTCTCCC
DNA 2: TGGTGGCTACGACGGGATT
B20: GUUAACG (DNA:RNA)
RNA: B8 RNA with C25G, G26U, G27U, U28A, U29A, C31G
DNA 1: CAATCTGAATTCCGGTCTCCC
DNA 2: TGGTGGCTACGACGGGATT
B21: UGGACCG (DNA:RNA)
RNA: B8 RNA with C25U, U28A, U29C, C31G
DNA 1: CAATCTGAATTCCGGTCTCCC
DNA 2: TGGTGGCTACGACGGGATT
B22: GAACGUU (DNA:RNA)
RNA: B1 RNA with U25G, C26A, C27A, A31U
DNA 1: CAATCTGAATTCCGGTCTCCC
DNA 2: TGGTGGCTACGACGGGATT
B23: UUGAACG (DNA:RNA)
RNA: B8 RNA with C25U, G26U, U28A, U29A, C31G
DNA 1: CAATCTGAATTCCGGTCTCCC
DNA 2: TGGTGGCTACGACGGGATT
B24: GGAACGU (DNA:RNA)
RNA: B8 RNA with C25G, G27A, U28A, U29C, C30G, C31U
DNA 1: CAATCTGAATTCCGGTCTCCC
DNA 2: TGGTGGCTACGACGGGATT
B25: UUAAACG (DNA:RNA)
RNA: B8 RNA with C25U, G26U, G27A, U28A, U29A, C31G
DNA 1: CAATCTGAATTCCGGTCTCCC
DNA 2: TGGTGGCTACGACGGGATT
B26: UGGACGU (DNA:RNA)
RNA: B8 RNA with C25U, U28A, U29C, C30G, C31U
DNA 1: CAATCTGAATTCCGGTCTCCC
DNA 2: TGGTGGCTACGACGGGATT
B27: CGGAACG (DNA:RNA)
RNA: B8 RNA with U28A, U29A, C31G
DNA 1: CAATCTGAATTCCGGTCTCCC
DNA 2: TGGTGGCTACGACGGGATT
B28: CGCUCCU (DNA:RNA)
RNA: B8 RNA with G27C, U29C, C31U
DNA 1: CAATCTGAATTCCGGTCTCCC
DNA 2: TGGTGGCTACGACGGGATT
B29: GGAGGUA (DNA:RNA)
RNA: B1 RNA with U25G, C26G, C27A, C28G
DNA 1: CAATCTGAATTCCGGTCTCCC
DNA 2: TGGTGGCTACGACGGGATT
B30: GGCCGUU (DNA:RNA)
RNA: B1 RNA with U25G, C26G, A31U
DNA 1: CAATCTGAATTCCGGTCTCCC
DNA 2: TGGTGGCTACGACGGGATT
B31: GUUUUCU (DNA:RNA)
RNA: B8 RNA with C25G, G26U, G27U, C31U
DNA 1: CAATCTGAATTCCGGTCTCCC
DNA 2: TGGTGGCTACGACGGGATT

The binders below were run against T1, RBFOX1 RRM RbFoxmut (Fox-RRM*) (Homo sapiens, UniProt Q9NWB1 109-208, R118D;E147R;N151S;E152T) (assay: EMSA; HiTS-Eq, 1 nM pool, 10 min; buffer printed only for the single-RNA assays: 10 mM Tris pH 7.5, 150 mM NaCl, 3.4 mM EDTA, 0.001% NP-40, 30 C). Details: tags: His6 N-terminal (pET28a); label: 5' 32P.
T1 sequence: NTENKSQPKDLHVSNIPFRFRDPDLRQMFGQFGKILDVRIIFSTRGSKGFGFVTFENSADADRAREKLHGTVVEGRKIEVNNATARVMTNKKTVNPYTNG
In short: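 Purified RbFox RRM, wild type or mutant, was incubated for 10 min in 50 µL with 1 nM of a 5′-radiolabelled RNA pool carrying 7 randomized nucleotides, whose flanks were annealed to DNA oligonucleotides, over a series of increasing protein concentrations. Unbound RNA was resolved on 8% native PAGE, cut out, reverse-transcribed, barcoded by PCR and sequenced on an Illumina HiSeq 2500. Relative association constants were derived from changes in read counts for each RNA species versus the control reaction and normalised to the cognate motif.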

Point of comparison: B8, binding signal 0.104 KA relative to UGCAUGU. Against it:
- B1 — higher, 0.12 KA relative to UGCAUGU
- B2 — higher, 0.75 KA relative to UGCAUGU
- B3 — higher, 0.315 KA relative to UGCAUGU
- B4 — lower, 0.0778 KA relative to UGCAUGU
- B5 — higher, 0.915 KA relative to UGCAUGU
- B6 — higher, 0.158 KA relative to UGCAUGU
- B7 — higher, 0.308 KA relative to UGCAUGU
- B9 — higher, 0.107 KA relative to UGCAUGU
- B10 — higher, 0.154 KA relative to UGCAUGU
- B11 — lower, 0.1 KA relative to UGCAUGU
- B12 — higher, 0.174 KA relative to UGCAUGU
- B13 — lower, 0.0884 KA relative to UGCAUGU
- B14 — higher, 0.116 KA relative to UGCAUGU
- B15 — lower, 0.0799 KA relative to UGCAUGU
- B16 — higher, 0.211 KA relative to UGCAUGU
- B17 — higher, 0.129 KA relative to UGCAUGU
- B18 — higher, 0.175 KA relative to UGCAUGU
- B19 — higher, 0.84 KA relative to UGCAUGU
- B20 — higher, 0.111 KA relative to UGCAUGU
- B21 — higher, 0.238 KA relative to UGCAUGU
- B22 — higher, 0.199 KA relative to UGCAUGU
- B23 — higher, 0.39 KA relative to UGCAUGU
- B24 — higher, 0.415 KA relative to UGCAUGU
- B25 — lower, 0.0812 KA relative to UGCAUGU
- B26 — higher, 0.147 KA relative to UGCAUGU
- B27 — higher, 0.53 KA relative to UGCAUGU
- B28 — lower, 0.0521 KA relative to UGCAUGU
- B29 — higher, 0.121 KA relative to UGCAUGU
- B30 — lower, 0.0754 KA relative to UGCAUGU
- B31 — lower, 0.0724 KA relative to UGCAUGU
